# From the supplement of paper PMC10646978
# ± gives the standard deviation.
# What was measured:
# Conditions in all cases: modulator concentration 10 µM
# [1] = system: RAW-Dual (murine macrophage reporter line); assay: NF-kB reporter (SEAP) activity fold change vs agonist alone; higher = enhanced NF-kB activity
# Outline: (§1)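 Compound reached 10 μM final in each well by pin transfer, onto RAW-Dual murine macrophage reporter cells seeded at 50 000 per well in 384-well plates. After 1 hour at 37 °C, the cells were stimulated overnight with a PRR agonist. SEAP in the supernatant was read with QUANTI-Blue at 620 nm absorbance for NF-κB, and Lucia luciferase was read with QUANTI-Luc luminescence for IRF. Each signal was turned into fold change against the mean agonist-only control on the same plate, and two replicate plates were averaged with propagated errors.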
# [2] = system: RAW-Dual (murine macrophage reporter line); assay: IRF reporter (Lucia luciferase) activity fold change vs agonist alone; higher = enhanced IRF activity
# Outline: as §1
# [3] = system: RAW-Dual (murine macrophage reporter line); assay: viability score (confluency relative to resting cells, overnight) (fraction); higher = more viable, active = viable (0.7 or more)
# Outline: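 Confluency was the readout: RAW-Dual macrophages were imaged with IncuCyte after an overnight exposure to compound at 10 μM final. IncuCyte software produced two masks over all imaged wells. The viability score expresses confluency against resting cells, and both masks had to exceed 70% of resting cells for a compound to meet the cutoff.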
# [4] = agonist: CpG ODN 1826 0.5 ug/mL
Structure (SMILES),"NF-kB reporter [1, 4]",NF-kB reporter ([1]; agonist: LPS 0.1 ug/mL),NF-kB reporter ([1]; agonist: MPLA […]),IRF reporter ([2]; agonist: 3'3'-cGAMP 10 ug/mL),IRF reporter ([2]; agonist: LPS 0.1 ug/mL),IRF reporter ([2]; agonist: MPLA […]),viability score [3]
CC1CC(=O)C2=C(C1)OC(N)=C(C#N)C2c1ccc(Cl)cc1 (stereo unspecified),0.905 ± 0.093,1.06 ± 0.075,0.928 ± 0.042,0.721 ± 0.03,1 ± 0.07,0.909 ± 0.13,0.992 (active)
COc1cccc2c1C(=O)c1c(O)c3c(c(O)c1C2=O)C[C@@](O)(C(C)=O)C[C@@H]3O[C@H]1C[C@H](N)[C@H](O)[C@H](C)O1 [Prestw-487],0.0705 ± 0.0054,0.0667 ± 0.019,0.095 ± 0.0092,0.0214 ± 0.0026,0.024 ± 0.0063,0.0245 ± 0.0067,0.325 (inactive)
Cc1cc(O)nc(NN)n1,1.06 ± 0.087,1.01 ± 0.062,1.02 ± 0.033,0.983 ± 0.054,0.971 ± 0.13,0.861 ± 0.13,0.999 (active)
O=S(=O)(c1ccccc1)N1CCOCC1,0.956 ± 0.057,0.992 ± 0.061,0.935 ± 0.071,0.981 ± 0.033,1.33 ± 0.21,1.15 ± 0.15,1 (active)
CC(C)CNC(=O)C(=O)Nc1ccc(C(C)C)cc1,1.03 ± 0.12,0.931 ± 0.11,1.01 ± 0.038,0.989 ± 0.15,0.959 ± 0.052,0.958 ± 0.093,1 (active)
Cl.NC1=NCC2c3ccccc3Cc3ccccc3N12 (stereo unspecified),1.03 ± 0.077,1.09 ± 0.056,1.06 ± 0.077,0.898 ± 0.068,0.982 ± 0.051,0.822 ± 0.11,1 (active)
CCCc1nc2ccccc2c(NC(=O)CN2CCOCC2)c1CC.O=C(O)C(=O)O,1.01 ± 0.078,1.12 ± 0.093,1.01 ± 0.059,1 ± 0.048,1.48 ± 0.27,1.16 ± 0.13,1 (active)
COc1ccc(S(=O)(=O)NCc2cccnc2-c2cnn(C)c2)cc1Cl,1.1 ± 0.055,1.15 ± 0.12,1.04 ± 0.06,1.17 ± 0.058,1.11 ± 0.072,1.04 ± 0.19,0.999 (active)
CCOc1ccccc1OCCCCOc1ccc(Cl)c(C)c1,0.947 ± 0.11,1.12 ± 0.081,1.07 ± 0.084,0.937 ± 0.1,1.03 ± 0.16,1.15 ± 0.35,1 (active)
COC(CNS(=O)(=O)c1ccccc1Br)c1ccc(Cl)s1 (stereo unspecified),0.968 ± 0.32,1.08 ± 0.1,1.07 ± 0.071,1.18 ± 0.039,1.01 ± 0.12,1.21 ± 0.24,0.959 (active)
O=c1[nH]c(=O)n([C@H]2C[C@H](O)[C@@H](CO)O2)cc1F,1.65 ± 0.14,1.02 ± 0.12,1.11 ± 0.028,0.75 ± 0.042,0.923 ± 0.083,0.863 ± 0.067,0.669 (inactive)
Cc1cc(/C=C/C#N)cc(C)c1Nc1ccnc(Nc2ccc(C#N)cc2)n1,0.602 ± 0.17,0.605 ± 0.044,1.3 ± 0.12,0.209 ± 0.014,0.662 ± 0.071,0.886 ± 0.13,0.985 (active)
O=S(=O)(Nc1ccnc2ccccc12)c1ccccc1,0.928 ± 0.075,0.88 ± 0.066,0.936 ± 0.088,0.858 ± 0.03,1.12 ± 0.11,1.15 ± 0.19,1.03 (active)
